Screening data (PubChem BioAssay)
HSV replic up – increases HSV replication in cells. HSV replication augmentation in cells, fold increase. maximum fold increase. 0.005% of 220,000 active; in the data active = maximum fold increase above about 1.5; inconclusive = no clear call, values can overlap the other calls; tested in PC3 cells
PGE2 EP2 inh – blocks the human prostaglandin E2 receptor EP2. inhibition, % at 25 µM. P43116. C6 glioma cells expressing human EP2, cAMP TR-FRET; cells stimulated with saturating PGE2. 0.52% of 260,000 active;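 active = percent inhibition above 40 after rounding to a whole number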;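 also: rat C6 glioma host cells with rolipram phosphodiesterase inhibitor present; the protocol text gives 20 µM as final concentration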
Target sequence (P43116 whole entry, looked up): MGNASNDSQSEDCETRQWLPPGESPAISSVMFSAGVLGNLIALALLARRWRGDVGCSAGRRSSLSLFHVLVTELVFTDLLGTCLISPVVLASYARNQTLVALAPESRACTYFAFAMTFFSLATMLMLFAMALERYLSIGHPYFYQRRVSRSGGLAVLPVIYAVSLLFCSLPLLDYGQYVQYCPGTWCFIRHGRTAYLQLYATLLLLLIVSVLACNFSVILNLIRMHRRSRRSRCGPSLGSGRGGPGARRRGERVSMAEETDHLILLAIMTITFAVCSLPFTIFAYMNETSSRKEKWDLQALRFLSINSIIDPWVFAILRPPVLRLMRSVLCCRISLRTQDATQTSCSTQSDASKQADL
Pf gametocyte – inhibitors of late stage P. falciparum gametocyte viability; P. falciparum stage V gametocytes, ATP luminescence, 24 h; AID 743093; inhibition, % at 10.9 µM; 0.065% of 150,000 active;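 active = inhibition above the mean plus 3 SD of compounds within the control limits, set per campaign, cut at about 38% in these data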;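 also: 0% = DMSO wells and 100% = medium only without gametocytes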
EP2 modulator – modulates human prostaglandin E2 receptor EP2 signaling | EP2-expressing cells, cAMP HTRF FRET, PGE2 co-stimulation | P43116 | 0.83% of 260,000 active | induction, % at 25 µM;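 active = compounds whose cAMP rise, as percent of the full-agonist control response, exceeds 60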;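 also: rat C6 glioma line stably carrying human EP2 under a CMV promoter; the protocol text gives 20 µM as final concentration; 100% = response of wells given 1 µM PGE2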
Furin inhibitor – inhibitors of human furin | 0.061% of 220,000 active | AID 463115 | P09958 | inhibition, % at 20 µM or 30 µM | purified furin, fluorogenic substrate cleavage; in the data active = inhibition above about 25%
EP2 cAMP induct – EP2 receptor cAMP induction, counter-screens negative; C6 glioma EP2 cells, cAMP HTRF induction; plus low (about EC15) PGE2 agonist; calls only at 20 µM (by protocol); AID 1080; shares compounds with EP2 modulator; 47% of 1,300 active;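 active = cAMP induction above 50% in the main assay while under 30% in all four parallel counter assays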;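 also: rat C6 glioma cells stably expressing human EP2 receptor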
Numbers without * were called inactive; i = inactive; u = inconclusive; x = no result given; + = active, no number. In the library only some 1.4% were active in any assay of this set; here they are far more common.

SMILES	HSV replic up	PGE2 EP2 inh	Pf gametocyte	EP2 modulator	Furin inhibitor	EP2 cAMP induct
Cc1ccc(S(=O)(=O)Nc2ccc(Cl)cc2C(=O)c2ccccc2)cc1	i	7.5	-4.4	44.8	-8.6	x
Nc1c(C(=O)Nc2ccccc2F)sc2nc(Cc3ccccc3)cc(C(F)(F)F)c12	u	15.4	x	67.2*	-10.7	i
CSc1ccccc1NC(=O)CN(C)Cc1cccc(Cl)c1	i	6.1	-2.4	66.2*	-24.9	+
Cc1nnc2nc(-c3ccc(NC(=O)CN4CCCC4=O)cc3)cn2c1C	x	x	x	-5.0	x	x
O=c1[nH]c2ccc(Cl)cc2c(-c2ccccc2)c1N1CCOCC1	i	4.9	x	68.9*	-26.2	i
CCOC(=O)COc1cc(Br)c(/C=N/Nc2ccccc2)cc1OC	x	x	x	68.0*	2.3	i
C/C(=N/NC(=O)c1cccs1)c1ccco1	i	4.9	2.7	1.6	-20.3	x
CCOC(=O)CSc1nnc2n(C3CCCCC3)c(=O)c3c4c(sc3n12)CCCC4	i	6.4	x	66.4*	-10.3	i
CCOc1cc(S(=O)(=O)n2c(C)nc3ccccc32)ccc1Cl	x	9.5	x	80.4*	x	x
COc1ccc(C2=CC(=O)N(Nc3ccccc3)C2=O)cc1	i	18.2	-24.9	-81.6	7.0	x
COC(=O)Cn1c(=O)oc2ccc(C)cc21	i	7.7	-6.5	-9.5	-14.9	x
COc1cc(CN2CCC(C(=O)N3CCN(c4ccccc4F)CC3)CC2)cc(OC)c1OC	i	10.4	13.3	78.7*	-12.9	i
Cc1ccc(-c2nc(NC(=O)c3nn(C)cc3[N+](=O)[O-])sc2C)cc1	i	22.2	x	-60.4	-10.6	x
Cn1nnnc1SCC(=O)NCc1cccc(C(=O)O)c1	i	5.0	-12.7	6.1	-24.1	x
CC(=O)OC[C@]1(OC(C)=O)C[C@@]23CC[C@H]4[C@@](C)(CCC[C@@]4(C)C(=O)O)[C@@H]2CC[C@@H]1C3	i	6.0	-2.8	11.8	-13.7	x
CCC(=O)Nc1cccc(NC(=O)CSc2nc(C3CCCCC3)nc3ccccc23)c1	x	13.1	x	-2.3	x	x
O=C(Nc1ccc(CN2CCOCC2)cc1)c1ccc(-c2cc(Cl)ccc2Cl)o1	i	59.2*	9.6	-39.3	1.9	x
CCN1CCN(c2nc(Nc3ccc(OC)cc3)nc(N)c2[N+](=O)[O-])CC1	i	12.1	-14.6	-7.0	-5.8	x
CC12CCC(C(=O)N(Cc3ccccc3)Cc3ccccc3)(OC1=O)C2(C)C (centres undefined)	i	17.9	-26.5	61.2*	-8.7	x
Nc1nc(Nc2ccccc2)nc(NCc2ccccc2)c1[N+](=O)[O-]	i	4.8	5.3	38.5	-7.7	x
Cc1cc2ccc(C)c(C)c2nc1SCC#N	i	9.3	x	66.1*	-20.6	+
COc1ccc(-c2cc(C(F)(F)F)n3nc(C(=O)N(C)Cc4ccccc4)cc3n2)cc1OC	i	5.0	6.7	57.6	-10.6	i
CCN(CC)c1ccc2nc3ccccc3[n+](CC)c2c1	x	+	x	-293.7	x	x
CC(C)n1c2ccccc2c2nc3ccccc3nc21	i	15.1	-18.5	58.0	-16.3	+
Cc1ccc(-c2oc3ncnc(N)c3c2-c2ccc(C)cc2)cc1	i	4.8	x	60.8*	-17.6	x
SMILES	HSV replic up	PGE2 EP2 inh	Pf gametocyte	EP2 modulator	Furin inhibitor	EP2 cAMP induct
Cc1cccc(C(=O)NNC(=O)Nc2ccccc2)c1	i	3.7	-12.9	-3.3	-26.4	x
O=S(=O)(c1cccs1)N1CN(Cc2cccs2)c2nc3ccccc3nc21	i	12.6	x	65.5*	11.0	i
COc1ccc2c(c1)C(C)=CC(C)(C)N2S(=O)(=O)c1ccc(Br)cc1	i	5.7	-18.0	68.8*	-24.7	+
COc1ccc(N=c2oc3cc(O)ccc3cc2C(N)=O)c(OC)c1	x	11.7	x	-41.9	x	x
Cc1nc2c(c(=O)[nH]1)CCN(Cc1ccnc3ccccc13)C2	x	8.3	x	-11.3	x	x
O=C(/C(=C/O)N=Nc1ccccc1Cl)c1ccccc1	i	5.3	2.4	69.5*	-14.1	+
C/C(=N\Nc1cc(C(F)(F)F)ccc1Cl)c1ccccc1O	i	5.3	-15.8	64.7*	-29.4	x
COc1ccc(OC(=O)c2ccncc2)cc1	i	7.0	x	18.9	-19.7	x
CCN(CC)c1ccc2cc(-c3nc4ccccc4[nH]3)c(=O)oc2c1	u	9.2	x	-0.6	3.6	x
